The record followed here is paper PMC7862700, “An all-to-all approach to the identification of sequence-specific readers for epigenetic DNA modifications on cytosine”.

Assay in all cases: DAPPL (digital affinity profiling via proximity ligation, sequencing); 10 mM Tris-HCl pH 7.5, 50 mM NaCl, 1 mM DTT, 4% glycerol, room temperature, 30 min; GST-TFs on glutathione beads, 16-mer random dsDNA library, 0.1% formaldehyde crosslink after washing; high values mean tight binding
One test deals with T1, FLI1 (Homo sapiens, UniProt Q01543 1-452).
T1 sequence: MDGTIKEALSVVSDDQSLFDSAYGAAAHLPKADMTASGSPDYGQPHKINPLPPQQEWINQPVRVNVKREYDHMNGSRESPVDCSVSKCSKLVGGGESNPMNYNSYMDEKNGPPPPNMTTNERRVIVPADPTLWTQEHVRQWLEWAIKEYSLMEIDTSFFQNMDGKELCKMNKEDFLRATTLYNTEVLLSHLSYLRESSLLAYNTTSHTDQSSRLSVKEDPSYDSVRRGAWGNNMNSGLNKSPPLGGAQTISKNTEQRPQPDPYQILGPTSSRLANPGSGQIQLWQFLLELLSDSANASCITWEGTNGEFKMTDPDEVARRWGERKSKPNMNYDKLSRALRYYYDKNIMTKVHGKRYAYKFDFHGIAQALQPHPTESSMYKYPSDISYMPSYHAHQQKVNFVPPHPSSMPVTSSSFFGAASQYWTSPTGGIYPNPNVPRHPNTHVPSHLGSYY
To be noted: protein: recombinant; tags: N-terminal GST; dsDNA, one strand shown. The method, boiled down: (§1)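 Yeast served to express human transcription factors as GST fusions, which were then captured on glutathione beads and labelled with DNA barcodes. Pooled with a tag-only sample, they were incubated with 200 nmole of a 16-mer random double-stranded DNA library for 30 min at room temperature in Tris/NaCl/DTT/glycerol buffer, washed, crosslinked with 0.1% formaldehyde, ligated by proximity, amplified by PCR and sequenced. Dividing each hexamer's read frequency for a factor by its frequency for the tag-only sample gives the binding signal.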

For another test, the target named is T2, ELK1 (Homo sapiens, UniProt P19419 1-428).
T2 sequence: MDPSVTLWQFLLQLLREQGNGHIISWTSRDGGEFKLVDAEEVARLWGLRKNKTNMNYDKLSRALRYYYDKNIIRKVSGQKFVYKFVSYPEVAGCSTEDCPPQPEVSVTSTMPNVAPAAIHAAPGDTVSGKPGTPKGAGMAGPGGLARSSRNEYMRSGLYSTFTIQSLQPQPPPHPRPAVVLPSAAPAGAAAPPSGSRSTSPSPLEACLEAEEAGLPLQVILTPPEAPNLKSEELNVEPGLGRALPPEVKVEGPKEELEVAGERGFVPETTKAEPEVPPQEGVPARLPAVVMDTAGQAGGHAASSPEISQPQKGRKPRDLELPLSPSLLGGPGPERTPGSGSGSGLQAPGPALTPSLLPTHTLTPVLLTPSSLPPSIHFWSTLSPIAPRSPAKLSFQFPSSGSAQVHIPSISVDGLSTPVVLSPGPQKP
The settings on record: protein: recombinant; tags: N-terminal GST; dsDNA, one strand shown. An outline of the steps:
as §1

A further test has as its target T3, GABPA (Homo sapiens, UniProt Q06546 1-454).
T3 sequence: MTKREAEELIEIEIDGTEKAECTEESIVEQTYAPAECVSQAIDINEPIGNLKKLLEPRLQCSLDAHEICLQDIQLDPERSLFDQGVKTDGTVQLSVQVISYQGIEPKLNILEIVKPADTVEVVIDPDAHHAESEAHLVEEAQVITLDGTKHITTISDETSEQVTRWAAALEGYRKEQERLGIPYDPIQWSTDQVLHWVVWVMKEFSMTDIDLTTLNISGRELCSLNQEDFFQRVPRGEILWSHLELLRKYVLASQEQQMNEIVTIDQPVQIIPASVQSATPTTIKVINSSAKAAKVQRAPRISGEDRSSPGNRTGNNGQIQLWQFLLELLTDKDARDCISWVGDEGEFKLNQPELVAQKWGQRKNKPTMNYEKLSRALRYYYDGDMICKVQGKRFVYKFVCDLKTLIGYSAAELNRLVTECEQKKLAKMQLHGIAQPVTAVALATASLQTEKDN
To be noted: protein: recombinant; tags: N-terminal GST; dsDNA, one strand shown. An outline of the steps: as §1

A further test concerns the target T4, ERG (Homo sapiens, UniProt P11308 1-479).
T4 sequence: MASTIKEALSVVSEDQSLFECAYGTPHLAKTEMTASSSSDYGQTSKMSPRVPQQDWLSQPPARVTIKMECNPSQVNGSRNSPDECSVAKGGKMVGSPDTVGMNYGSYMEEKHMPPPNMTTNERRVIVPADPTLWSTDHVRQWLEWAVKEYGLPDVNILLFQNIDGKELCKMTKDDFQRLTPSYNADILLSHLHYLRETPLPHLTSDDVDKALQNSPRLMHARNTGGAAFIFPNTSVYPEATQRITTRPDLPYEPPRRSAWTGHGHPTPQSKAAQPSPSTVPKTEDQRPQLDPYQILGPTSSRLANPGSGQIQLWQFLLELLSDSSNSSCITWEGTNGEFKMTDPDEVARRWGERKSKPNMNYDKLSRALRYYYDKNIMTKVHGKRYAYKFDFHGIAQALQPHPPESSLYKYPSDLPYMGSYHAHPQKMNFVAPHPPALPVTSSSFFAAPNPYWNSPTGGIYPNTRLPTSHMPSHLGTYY
The settings on record: protein: recombinant; tags: N-terminal GST; dsDNA, one strand shown. An outline of the steps: as §1

A further test addresses ELF1 (Homo sapiens, UniProt P32519 1-619). To be noted: protein: recombinant; tags: N-terminal GST; dsDNA, one strand shown. An outline of the steps: as §1
The next test deals with T5, EHF (Homo sapiens, UniProt Q9NZC4 1-300).
T5 sequence: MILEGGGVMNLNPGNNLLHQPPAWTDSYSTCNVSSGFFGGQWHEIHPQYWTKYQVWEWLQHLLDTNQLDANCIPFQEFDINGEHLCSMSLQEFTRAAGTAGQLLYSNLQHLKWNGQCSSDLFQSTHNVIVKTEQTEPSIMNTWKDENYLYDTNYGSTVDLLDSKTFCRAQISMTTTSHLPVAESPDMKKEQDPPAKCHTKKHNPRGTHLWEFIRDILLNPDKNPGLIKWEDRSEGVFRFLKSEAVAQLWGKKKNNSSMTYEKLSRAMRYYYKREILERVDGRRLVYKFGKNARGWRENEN
To be noted: protein: recombinant; tags: N-terminal GST; dsDNA, one strand shown. An outline of the steps: as §1

In the next test the target is SPI1 (Homo sapiens, UniProt P17947 1-270). The settings on record: protein: recombinant; tags: N-terminal GST; dsDNA, one strand shown. The method, boiled down:
as §1

The next test addresses SPIB (Homo sapiens, UniProt Q01892 1-262). The settings on record: protein: recombinant; tags: N-terminal GST; dsDNA, one strand shown. An outline of the steps: as §1
For the next test, the target named is T6, ELK3 (Homo sapiens, UniProt P41970 1-407).
T6 sequence: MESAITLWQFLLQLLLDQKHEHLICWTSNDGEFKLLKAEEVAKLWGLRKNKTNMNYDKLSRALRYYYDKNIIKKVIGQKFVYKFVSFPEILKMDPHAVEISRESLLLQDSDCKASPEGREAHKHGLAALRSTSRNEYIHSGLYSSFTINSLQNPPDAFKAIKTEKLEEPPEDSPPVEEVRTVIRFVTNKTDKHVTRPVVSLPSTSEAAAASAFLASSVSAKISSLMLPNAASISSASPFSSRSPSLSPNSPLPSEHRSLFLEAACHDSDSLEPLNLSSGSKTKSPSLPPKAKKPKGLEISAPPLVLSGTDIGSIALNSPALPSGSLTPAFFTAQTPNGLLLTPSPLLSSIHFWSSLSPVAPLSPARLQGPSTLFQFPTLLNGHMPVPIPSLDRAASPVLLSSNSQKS
To be noted: protein: recombinant; tags: N-terminal GST; dsDNA, one strand shown. An outline of the steps: as §1

Another test addresses T7, FEV (Homo sapiens, UniProt Q99581 1-238).
T7 sequence: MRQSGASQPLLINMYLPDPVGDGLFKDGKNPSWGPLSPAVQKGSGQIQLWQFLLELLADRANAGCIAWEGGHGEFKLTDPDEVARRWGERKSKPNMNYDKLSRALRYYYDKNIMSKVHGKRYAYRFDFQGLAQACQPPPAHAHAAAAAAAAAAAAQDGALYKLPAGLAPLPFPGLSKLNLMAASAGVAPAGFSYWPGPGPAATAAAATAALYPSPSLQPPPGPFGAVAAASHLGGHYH
The settings on record: protein: recombinant; tags: N-terminal GST; dsDNA, one strand shown. The method, boiled down: as §1

For a further test, the target named is ETV5 (Homo sapiens, UniProt P41161 1-510). The settings on record: protein: recombinant; tags: N-terminal GST; dsDNA, one strand shown. An outline of the steps:
as §1

The next test has as its target HSF1 (Homo sapiens, UniProt Q00613 1-529). To be noted: protein: recombinant; tags: N-terminal GST; chain copies: 3; dsDNA, one strand shown. An outline of the steps:
as §1

In a further test the target is T8, SPIC (Homo sapiens, UniProt Q8N5J4 1-248).
T8 sequence: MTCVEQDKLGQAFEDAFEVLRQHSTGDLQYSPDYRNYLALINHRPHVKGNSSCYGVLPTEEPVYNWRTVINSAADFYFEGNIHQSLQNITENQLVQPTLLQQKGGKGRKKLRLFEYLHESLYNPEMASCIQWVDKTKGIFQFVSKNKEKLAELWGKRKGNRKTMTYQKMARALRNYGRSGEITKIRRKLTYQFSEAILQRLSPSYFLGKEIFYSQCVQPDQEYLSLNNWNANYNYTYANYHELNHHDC
The settings on record: protein: recombinant; tags: N-terminal GST; dsDNA, one strand shown. An outline of the steps:
as §1

For the next test, the target named is ELF4 (Homo sapiens, UniProt Q99607 1-663). The settings on record: protein: recombinant; tags: N-terminal GST; dsDNA, one strand shown. An outline of the steps: as §1
In a further test the target is T9, ELK4 (Homo sapiens, UniProt P28324-2 1-405).
T9 sequence: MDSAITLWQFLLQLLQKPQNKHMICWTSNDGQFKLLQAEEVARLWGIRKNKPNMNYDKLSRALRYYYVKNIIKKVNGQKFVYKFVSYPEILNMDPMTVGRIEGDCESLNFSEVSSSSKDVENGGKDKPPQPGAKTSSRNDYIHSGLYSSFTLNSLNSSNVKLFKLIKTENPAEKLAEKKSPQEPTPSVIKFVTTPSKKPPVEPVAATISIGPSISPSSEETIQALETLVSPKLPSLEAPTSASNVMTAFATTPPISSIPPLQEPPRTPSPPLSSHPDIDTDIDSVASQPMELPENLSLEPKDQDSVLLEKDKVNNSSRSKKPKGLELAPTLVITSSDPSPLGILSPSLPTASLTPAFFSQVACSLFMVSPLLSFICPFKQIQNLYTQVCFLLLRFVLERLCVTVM
The settings on record: protein: recombinant; tags: N-terminal GST; dsDNA, one strand shown. An outline of the steps:
as §1

The target in another test is T10, ETV2 (Homo sapiens, UniProt O00321 1-342).
T10 sequence: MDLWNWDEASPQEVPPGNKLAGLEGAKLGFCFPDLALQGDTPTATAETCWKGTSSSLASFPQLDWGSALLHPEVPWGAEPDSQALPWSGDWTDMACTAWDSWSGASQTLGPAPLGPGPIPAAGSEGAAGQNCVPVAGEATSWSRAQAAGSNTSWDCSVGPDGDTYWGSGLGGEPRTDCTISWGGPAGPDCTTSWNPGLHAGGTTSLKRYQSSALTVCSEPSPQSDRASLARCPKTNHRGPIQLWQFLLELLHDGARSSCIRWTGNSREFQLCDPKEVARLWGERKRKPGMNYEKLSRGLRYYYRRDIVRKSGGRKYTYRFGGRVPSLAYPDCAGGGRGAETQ
To be noted: protein: recombinant; tags: N-terminal GST; dsDNA, one strand shown. The method, boiled down: as §1

A further test has as its target T11, ELF3 (Homo sapiens, UniProt P78545 1-371).
T11 sequence: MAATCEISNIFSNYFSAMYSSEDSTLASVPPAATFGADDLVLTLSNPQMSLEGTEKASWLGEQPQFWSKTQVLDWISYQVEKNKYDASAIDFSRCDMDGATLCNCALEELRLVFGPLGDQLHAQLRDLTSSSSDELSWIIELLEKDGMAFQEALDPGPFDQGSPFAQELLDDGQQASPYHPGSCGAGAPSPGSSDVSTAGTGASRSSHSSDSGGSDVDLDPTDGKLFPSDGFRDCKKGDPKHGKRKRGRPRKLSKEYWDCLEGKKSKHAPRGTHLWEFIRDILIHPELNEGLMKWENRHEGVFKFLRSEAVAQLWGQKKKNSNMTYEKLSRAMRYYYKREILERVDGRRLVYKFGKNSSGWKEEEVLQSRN
To be noted: protein: recombinant; tags: N-terminal GST; dsDNA, one strand shown. An outline of the steps: as §1

The next test deals with CRX (Homo sapiens, UniProt O43186 1-299). The settings on record: protein: recombinant; tags: N-terminal GST; dsDNA, one strand shown. The method, boiled down:
as §1

For a further test, the target named is ETV1 (Homo sapiens, UniProt P50549 1-477). To be noted: protein: recombinant; tags: N-terminal GST; dsDNA, one strand shown. The method, boiled down: as §1
Sequence of ETV1 (P50549 whole entry): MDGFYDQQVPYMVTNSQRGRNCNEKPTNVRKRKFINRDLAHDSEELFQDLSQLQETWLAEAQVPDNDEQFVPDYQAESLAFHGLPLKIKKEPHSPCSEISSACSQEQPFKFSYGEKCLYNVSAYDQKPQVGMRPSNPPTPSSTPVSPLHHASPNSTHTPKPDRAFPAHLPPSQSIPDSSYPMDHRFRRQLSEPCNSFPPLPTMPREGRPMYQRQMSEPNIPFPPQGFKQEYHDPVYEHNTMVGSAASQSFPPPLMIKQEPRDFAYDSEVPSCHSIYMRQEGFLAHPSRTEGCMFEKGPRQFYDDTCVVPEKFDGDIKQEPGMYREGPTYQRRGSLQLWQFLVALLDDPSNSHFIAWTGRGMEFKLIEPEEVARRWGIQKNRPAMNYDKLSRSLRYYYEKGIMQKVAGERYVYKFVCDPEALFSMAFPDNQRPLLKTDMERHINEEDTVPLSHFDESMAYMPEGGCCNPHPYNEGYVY

Sequence of ELF4 (Q99607 whole entry): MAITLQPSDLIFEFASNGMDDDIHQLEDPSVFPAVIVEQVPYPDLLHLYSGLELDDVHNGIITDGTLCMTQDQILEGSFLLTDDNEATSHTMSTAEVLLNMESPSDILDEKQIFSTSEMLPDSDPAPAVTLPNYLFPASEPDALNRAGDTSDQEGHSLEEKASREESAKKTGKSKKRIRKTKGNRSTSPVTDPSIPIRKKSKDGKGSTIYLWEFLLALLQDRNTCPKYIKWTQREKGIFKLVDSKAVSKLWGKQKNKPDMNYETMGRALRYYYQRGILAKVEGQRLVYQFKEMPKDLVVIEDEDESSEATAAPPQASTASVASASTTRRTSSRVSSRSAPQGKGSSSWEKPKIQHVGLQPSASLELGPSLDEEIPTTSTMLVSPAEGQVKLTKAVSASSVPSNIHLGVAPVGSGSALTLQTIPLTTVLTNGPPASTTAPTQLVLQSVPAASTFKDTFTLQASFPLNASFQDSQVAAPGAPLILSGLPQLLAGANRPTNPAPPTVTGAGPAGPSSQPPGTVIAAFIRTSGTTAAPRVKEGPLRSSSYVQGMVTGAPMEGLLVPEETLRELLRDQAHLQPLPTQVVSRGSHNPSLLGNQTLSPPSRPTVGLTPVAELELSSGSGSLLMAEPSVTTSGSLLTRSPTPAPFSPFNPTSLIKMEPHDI
Sequence of CRX (O43186 whole entry): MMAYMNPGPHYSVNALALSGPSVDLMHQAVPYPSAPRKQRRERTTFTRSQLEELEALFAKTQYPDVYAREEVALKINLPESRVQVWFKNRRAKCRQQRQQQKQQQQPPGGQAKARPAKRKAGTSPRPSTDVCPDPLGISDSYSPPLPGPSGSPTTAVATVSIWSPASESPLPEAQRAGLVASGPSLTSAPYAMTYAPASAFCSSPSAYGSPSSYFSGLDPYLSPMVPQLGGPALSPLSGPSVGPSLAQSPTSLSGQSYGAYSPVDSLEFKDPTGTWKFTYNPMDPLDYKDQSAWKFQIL
Sequence of HSF1 (Q00613 whole entry): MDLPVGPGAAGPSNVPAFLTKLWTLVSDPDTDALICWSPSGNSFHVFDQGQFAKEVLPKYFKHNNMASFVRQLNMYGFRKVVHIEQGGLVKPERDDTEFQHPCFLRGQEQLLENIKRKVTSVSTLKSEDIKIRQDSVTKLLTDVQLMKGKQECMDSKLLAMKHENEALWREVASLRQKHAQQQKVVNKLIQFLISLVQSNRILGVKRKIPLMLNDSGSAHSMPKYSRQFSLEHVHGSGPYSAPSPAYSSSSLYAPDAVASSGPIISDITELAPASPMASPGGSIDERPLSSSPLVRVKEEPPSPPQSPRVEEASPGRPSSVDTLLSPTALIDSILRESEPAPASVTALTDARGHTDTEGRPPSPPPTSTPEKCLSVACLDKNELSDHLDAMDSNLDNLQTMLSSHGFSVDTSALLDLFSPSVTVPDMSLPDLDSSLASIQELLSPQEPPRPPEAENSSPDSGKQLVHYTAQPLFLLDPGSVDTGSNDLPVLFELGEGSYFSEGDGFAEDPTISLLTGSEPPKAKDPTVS
Sequence of SPIB (Q01892 whole entry): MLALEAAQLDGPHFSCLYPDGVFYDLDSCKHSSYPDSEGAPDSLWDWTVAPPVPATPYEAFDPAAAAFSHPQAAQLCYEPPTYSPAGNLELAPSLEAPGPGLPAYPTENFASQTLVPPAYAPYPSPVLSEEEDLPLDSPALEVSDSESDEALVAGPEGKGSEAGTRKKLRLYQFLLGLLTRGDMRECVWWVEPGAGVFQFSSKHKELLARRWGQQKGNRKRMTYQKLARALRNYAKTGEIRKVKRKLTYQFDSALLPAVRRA
Sequence of ETV5 (P41161 whole entry): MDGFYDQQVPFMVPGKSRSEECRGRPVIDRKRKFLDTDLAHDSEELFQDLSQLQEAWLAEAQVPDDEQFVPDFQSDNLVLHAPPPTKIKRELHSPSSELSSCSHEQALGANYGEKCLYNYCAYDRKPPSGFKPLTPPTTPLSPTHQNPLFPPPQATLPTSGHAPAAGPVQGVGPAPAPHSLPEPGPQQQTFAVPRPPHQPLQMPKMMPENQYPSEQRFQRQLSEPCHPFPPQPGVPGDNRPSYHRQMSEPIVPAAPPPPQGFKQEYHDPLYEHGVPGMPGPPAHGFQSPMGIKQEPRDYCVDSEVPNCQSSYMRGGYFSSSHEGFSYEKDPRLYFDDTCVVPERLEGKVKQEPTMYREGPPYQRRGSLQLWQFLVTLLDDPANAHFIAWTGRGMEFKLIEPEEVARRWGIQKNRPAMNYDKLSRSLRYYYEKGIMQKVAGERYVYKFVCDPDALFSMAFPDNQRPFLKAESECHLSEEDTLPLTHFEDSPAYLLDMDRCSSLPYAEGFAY
Sequence of ELF1 (P32519 whole entry): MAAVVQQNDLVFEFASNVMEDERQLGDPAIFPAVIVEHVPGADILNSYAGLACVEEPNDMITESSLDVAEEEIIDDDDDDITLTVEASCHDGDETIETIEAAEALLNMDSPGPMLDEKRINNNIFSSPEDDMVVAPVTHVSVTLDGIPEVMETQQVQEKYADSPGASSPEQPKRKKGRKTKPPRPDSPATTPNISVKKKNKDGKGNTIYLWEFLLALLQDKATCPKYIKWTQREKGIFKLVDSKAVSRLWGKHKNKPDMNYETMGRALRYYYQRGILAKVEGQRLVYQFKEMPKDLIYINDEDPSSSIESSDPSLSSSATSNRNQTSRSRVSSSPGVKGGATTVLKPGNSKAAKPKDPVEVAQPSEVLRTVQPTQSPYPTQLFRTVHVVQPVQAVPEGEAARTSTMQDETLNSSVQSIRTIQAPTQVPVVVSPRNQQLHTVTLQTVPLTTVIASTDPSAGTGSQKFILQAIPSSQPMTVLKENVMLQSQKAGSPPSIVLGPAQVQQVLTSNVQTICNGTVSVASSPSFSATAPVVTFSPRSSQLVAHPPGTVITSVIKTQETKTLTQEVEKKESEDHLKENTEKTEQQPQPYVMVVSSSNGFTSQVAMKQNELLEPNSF

As for CCTTTG, the binding signal with FLI1 was 1.32 fold enrichment (6-mer frequency, TF over GST control); with ELK1, 1.3 fold enrichment (6-mer frequency, TF over GST control); in the test with GABPA, 1.4 fold enrichment (6-mer frequency, TF over GST control); with ERG, 1.37 fold enrichment (6-mer frequency, TF over GST control); with ELF1, 1.38 fold enrichment (6-mer frequency, TF over GST control); with EHF, 1.42 fold enrichment (6-mer frequency, TF over GST control). Also, the binding signal is 1.47 fold enrichment (6-mer frequency, TF over GST control) in the test with SPI1; 1.28 fold enrichment (6-mer frequency, TF over GST control) in the test with SPIB; 1.18 fold enrichment (6-mer frequency, TF over GST control) with ELK3; 1.31 fold enrichment (6-mer frequency, TF over GST control) in the test with FEV; 1.3 fold enrichment (6-mer frequency, TF over GST control) with ETV5; 1.21 fold enrichment (6-mer frequency, TF over GST control) in the test with HSF1. Besides, the binding signal is 1.38 fold enrichment (6-mer frequency, TF over GST control) with SPIC; 1.36 fold enrichment (6-mer frequency, TF over GST control) with ELF4; 1.19 fold enrichment (6-mer frequency, TF over GST control) in the test with ELK4; 1.24 fold enrichment (6-mer frequency, TF over GST control) with ETV2; 1.27 fold enrichment (6-mer frequency, TF over GST control) in the test with ELF3; 1.09 fold enrichment (6-mer frequency, TF over GST control) with CRX. The binding signal in the test with ETV1 was 1.42 fold enrichment (6-mer frequency, TF over GST control).
